About 14,000 (4.5%) of roughly 310,000 compounds showed an effect of 50% or more. The effect is printed as a negative number. The full list was thinned out, with strong results kept by preference.
What follows are molecules tested against human ether-à-go-go-related gene (hERG) potassium channel (human, UniProt Q12809) (assay: primary screen, population patch clamp on CHO cells stably expressing hERG; higher = less effect of the substance).
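Note: peak tail current of the secondary pulse compared with the same well before compound.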

human ether-à-go-go-related gene (hERG) potassium channel, sequence (Q12809 whole entry, looked up): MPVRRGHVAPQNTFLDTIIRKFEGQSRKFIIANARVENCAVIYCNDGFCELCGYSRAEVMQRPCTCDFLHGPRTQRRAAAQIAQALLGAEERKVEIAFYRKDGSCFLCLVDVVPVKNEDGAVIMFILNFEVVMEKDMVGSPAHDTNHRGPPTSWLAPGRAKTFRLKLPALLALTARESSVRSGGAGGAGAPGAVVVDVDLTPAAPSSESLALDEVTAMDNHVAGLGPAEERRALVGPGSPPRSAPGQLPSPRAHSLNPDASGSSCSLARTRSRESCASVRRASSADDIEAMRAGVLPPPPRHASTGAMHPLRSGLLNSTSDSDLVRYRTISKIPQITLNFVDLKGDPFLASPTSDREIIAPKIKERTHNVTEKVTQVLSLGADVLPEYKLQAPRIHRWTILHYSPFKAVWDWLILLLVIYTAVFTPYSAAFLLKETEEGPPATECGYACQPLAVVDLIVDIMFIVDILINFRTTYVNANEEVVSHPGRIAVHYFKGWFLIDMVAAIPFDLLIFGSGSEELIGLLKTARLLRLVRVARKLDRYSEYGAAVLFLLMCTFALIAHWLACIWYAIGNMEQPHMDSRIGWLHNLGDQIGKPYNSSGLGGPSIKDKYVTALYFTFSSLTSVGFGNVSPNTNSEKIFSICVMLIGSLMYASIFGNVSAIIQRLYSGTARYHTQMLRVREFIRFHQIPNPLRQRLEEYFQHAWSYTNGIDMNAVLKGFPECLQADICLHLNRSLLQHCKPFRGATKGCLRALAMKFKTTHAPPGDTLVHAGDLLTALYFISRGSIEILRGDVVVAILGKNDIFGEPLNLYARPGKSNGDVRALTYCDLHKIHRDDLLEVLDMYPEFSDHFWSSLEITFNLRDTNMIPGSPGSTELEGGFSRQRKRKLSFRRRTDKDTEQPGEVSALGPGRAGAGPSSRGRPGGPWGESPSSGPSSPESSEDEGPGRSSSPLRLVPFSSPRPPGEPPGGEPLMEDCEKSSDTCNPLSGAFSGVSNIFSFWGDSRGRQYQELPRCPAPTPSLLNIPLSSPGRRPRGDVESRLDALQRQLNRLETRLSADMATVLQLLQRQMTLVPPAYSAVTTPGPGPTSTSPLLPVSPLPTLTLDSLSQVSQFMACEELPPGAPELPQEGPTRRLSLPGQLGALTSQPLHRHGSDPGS

| SMILES | hERG current change (%, negative = inhibition) at 10uM |
| --- | --- |
| Cc1ccc(CNS(=O)(=O)c2cc3c(cc2C)NC(=O)CO3)cc1 | -39.8% |
| COC(=O)c1ccc(NC(=O)CSc2nn3c(=O)c(C)nnc3s2)cc1 | 7.44% |
| COc1cccc(-n2cc(CNCc3c(C(=O)N(C)C)nc4ccc(Cl)cn34)cn2)c1 | -55.9% |
| Cc1ccc(NC2CCCN(C(=O)c3ccccc3N3CCOCC3)C2)cc1C (stereo not drawn) | -0.641% |
| Cc1cccc(C)c1NC(=O)CSc1nnc(Cn2nnc(-c3ccccc3)n2)n1-c1ccccc1 | -22.3% |
| CC(C)CC(COCc1ccc(Cl)cc1)N1CCN(C(=O)c2cccc(C(F)(F)F)c2)CCC1=O (stereo not drawn) | -38.1% |
| O=C(C1=C[C@H](c2coc3ccccc3c2=O)C[C@H](OCc2ccc(CO)cc2)O1)N1CCN(Cc2ccccc2)CC1 | -61.7% |
| O=C(CN1CCCC1)Nc1cc(C(F)(F)F)ccc1Cl | 2.22% |
| COc1ccc(CCN(C)C(=O)c2ccc(C)c(S(=O)(=O)N3CCCCC3)c2)cc1OC | -20.9% |
| O=C(O)c1ccccc1Sc1ncnc2sccc12 | 9.7% |
| O=C1c2ccccc2NC(c2ccc3c(c2)OCCO3)N1c1ccc2c(c1)OCCO2 (stereo not drawn) | 10.9% |
| C=CCc1ccc(OCC(O)CN2CCN(Cc3ccccc3)CC2)c(OC)c1.Cl (stereo not drawn) | -77% |
| CCOc1ccc(CN2CCN(Cc3c(C)nn(CC)c3C)CC2CCO)cc1 (stereo not drawn) | -45% |
| COc1ccc(CN(C2CCCC2)S(=O)(=O)c2ccc(-n3cnnn3)cc2)cc1 | -43.8% |
| S=C(Nc1ccc(Cl)cc1)NC1CC2CCC(C1)N2Cc1ccccc1 (stereo not drawn) | -66.1% |
| Cc1ccc(-c2cc(-c3ccc(C)cc3)[n+](-c3ccc(C(=O)O)cc3)c(-c3ccc(C)cc3)c2)cc1.[O-][Cl+3]([O-])([O-])[O-] | 26.5% |
| Cc1cccc(N2C(=O)CC(N(O)c3ccccc3)C2=O)c1 (stereo not drawn) | 9.2% |
| CCOc1ccc(NC(=O)CN(C)C(=O)c2ccccc2Cc2ccccc2)cc1OCC | -14% |
| O=C(C(Cc1ccccc1)n1cccc1)N1CCCCC1 (stereo not drawn) | 2.03% |

| SMILES | hERG current change (%, negative = inhibition) at 10uM |
| --- | --- |
| COc1cc(CN2CCC(n3nccc3NC(=O)CCCc3ccccc3)CC2)ccc1O | -31.1% |
| CN(C(=O)CSc1nc2c(cnn2-c2ccccc2)c(=O)[nH]1)C1CCS(=O)(=O)C1 (stereo not drawn) | 16.1% |
| C=CCNC(=O)c1cc2c(=O)n3cc(C)ccc3nc2nc1NCC1CCCO1 (stereo not drawn) | -73% |
| C=CCNc1nc(N2CCOCC2)c(C#N)c2c1CN(C)CC2 | -14.1% |
| Cc1csc(SCC(=O)Nc2cc(S(=O)(=O)N3CCOCC3)ccc2N2CCOCC2)n1 | -45.8% |
| CC(=O)Oc1c(Cl)c(N2CCOCC2)c(OC(C)=O)c2ccccc12 | -25.2% |
| Cc1ccc(C(=O)NCc2ccncc2)cc1S(=O)(=O)N1CCCCC1 | -30.5% |
| Cc1cc(C)c(Cn2c3ccccc3c3cnn(CC(=O)NCCN4CCOCC4)c(=O)c32)c(C)c1 | 2.31% |
| Cl.OC(CN1C2=NCCN2c2ccccc21)c1ccc2c(c1)OCO2 (stereo not drawn) | -63.6% |
| CCCn1nnnc1NCc1ccc(N(C)C)cc1 | 1.95% |
| Oc1c(CN2CCOCC2)cc(-c2ccccc2)cc1CN1CCOCC1 | -12.7% |
| CC1CN(CC(=O)NN=C(c2ccccc2)c2ccccc2)CC(C)O1 (stereo not drawn) | 12.8% |
| CC(=O)N1CCN(Cc2nc3cc(NC(=O)Cn4nc(C)c5ccccc5c4=O)ccc3n2C)CC1 | 17.9% |
| CCOc1ccc(S(=O)(=O)N2CCOCC2)cc1NC(=O)CSC(=S)N1CCCC1 | -63% |
| CCc1cc(Cn2nc(-c3ccccc3)cc2C(=O)NCC2CC2)on1 | -51.8% |
| N#CC1(c2ccccc2)CCCN1C(=O)c1ccc(Br)cc1 (stereo not drawn) | -8.79% |
| CCOC(=O)c1c(CS(=O)(=O)c2ccccc2)n(C)c2cc(Br)c(O)cc12 | 5.4% |
| CCn1c(SCC(=O)Nc2nc(C)cs2)nnc1-c1ccoc1C | -1.96% |
| CCOCCCn1c(SCC(=O)Nc2ccccc2OC)nc2ccccc2c1=O | -45% |

| SMILES | hERG current change (%, negative = inhibition) at 10uM |
| --- | --- |
| CC(=O)Nc1ccc(C(=O)NNC(=O)c2cccc(C)c2)cc1 | -1.91% |
| O=C(c1ccc(-n2cncn2)c([N+](=O)[O-])c1)N1CCN(S(=O)(=O)c2ccc(Br)cc2)CC1 | -67.5% |
| Cc1cccc(-n2c(SCC(N)=O)nnc2-c2ccccn2)c1C | 1.28% |
| Cc1nnc(C)n1N | 12.1% |
| CSCC(=O)NC1CCCc2c1cnn2-c1ccc(C)c(C)c1 (stereo not drawn) | -28% |
| Cc1ccc(C(=O)N/C(=C/c2cccnc2)C(=O)O)cc1 | 8.41% |
| O=[N+]([O-])c1ccccc1/C=C/C=N/Nc1ccc(S(=O)(=O)Nc2ccc(Cl)cc2)cc1[N+](=O)[O-] | 20.8% |
| COc1cc2nc(SCc3ccc(F)cc3)n(Cc3cccs3)c(=N)c2cc1OC | 0.564% |
| COC(=O)c1cc(S(=O)(=O)NCC2CCN(Cc3ccc(Cl)cc3)CC2)c[nH]1 | -71.2% |
| Cc1ccccc1C(=O)OC1OC(=O)C(Cl)=C1N1CCOCC1 (stereo not drawn) | -20.1% |
| COCCCN1C(=O)/C(=C\c2cccs2)C(C(=O)OC)=C1C | -31.9% |
| CCOCCn1c(CN2CCN(c3ccc(F)cc3)CC2)nc2c1c(=O)n(C)c(=O)n2C | -56.2% |
| O=C(O)C[C@H]1c2cc(C(F)(F)F)ccc2S(=O)(=O)N1C1CCCCC1 | 30.3% |
| COc1ccc(CN2CCNC(=O)C2CC(=O)NCCCC2CCCC2)c(C)c1C (stereo not drawn) | 5.39% |
| O=C(c1ccccc1)N1CCN(Cc2ccc3c(c2)OCO3)CC1 | 11.5% |
| O=[N+]([O-])c1cc(-n2cnnn2)ccc1N1CCC(Cc2ccccc2)CC1 | -54.9% |
| Cc1ccc(C2(COC(=O)C(C)C)CO2)c(OC(=O)C(C)C)c1 (stereo not drawn) | 2.15% |
| Cc1nc2ccccc2c2c1CC(C)S2 (stereo not drawn) | -16.8% |
| CC1(C)CC(NC(=O)c2ccc(Cl)c(S(=O)(=O)N(Cc3ccccc3)c3ccccc3)c2)CC(C)(C)N1 | -62.3% |

Reference: PMC4336329 (PLoS ONE, 2015)
